Test results published in ChEMBL document CHEMBL3988442, “University of Dundee, Small-Polar-MMV Screening Library” (2021).
In all, about 48,000 compounds went through this assay and about 13,000 (27%) showed an effect of 50% or more. The list shows a part of the results.

These compounds were tested on Wolbachia pipientis (assay: Anti-Wolbachia Cell-Based Screen). Details: 5 µM.
Type: functional
Set-up: scale not given: in the data most compounds retested in dose-response had high values

Row | SMILES | Percent Effect [%]
1 | Fc1cccc(N2CCOC3(CCCN(c4nncs4)C3)C2)c1 (stereo unspecified) | -6.078
2 | O=C(CCn1cccn1)NCCOc1cccc(Cl)c1 | 87.31
3 | O=C(OCc1ccccc1)c1cccc(NC(=O)C2COCCO2)c1 (stereo unspecified) | -10.37
4 | CCCc1cc(NCc2noc(COC)n2)n2nccc2n1 | 6.33
5 | Cc1ccc(NC2CCN(C(=O)COCC3CC3)CC2)nn1 | 115.7
6 | COC(=O)C(NC(=O)c1ccco1)c1cc(F)ccc1F (stereo unspecified) | -3.431
7 | O=C(c1ccccc1)N1CC2(CCNC2)OCc2ccccc21 (stereo unspecified) | 116.8
8 | CSCC(=O)Nc1ncc(I)cc1C | -3.012
9 | Cc1ccc(C)c(OCCNC(=O)C2CCOC2)c1 (stereo unspecified) | -7.675
10 | CO[C@H]1CN(C(=O)c2ccc3oc(C)cc3c2)CC[C@@]12CCCO2 | 0.1168
11 | Cc1nc(-c2ccccc2C)n(CC(=O)NC2CCCC2)n1 | 83.22
12 | CCN(C(C)=O)C1CCN(c2nccc(CCC(F)(F)F)n2)C1 (stereo unspecified) | -1.785
13 | Cc1nc(CN2CCCN(C(=O)c3c(C)oc(C)c3C)CC2)cs1 | 108.1
14 | Cc1cnn(C2CN(Cc3nnc(C4CC4)o3)C2)c1 | 1.311
15 | O=C(O)C(F)(F)F.O=C(c1ccco1)N1CCCC2(CN(Cc3ccsc3)CCO2)C1 (stereo unspecified) | 0.02281
16 | COc1c(C2CCCN2C(=O)c2sccc2C#N)c(C)nn1C (stereo unspecified) | -24.73
17 | Cc1oncc1C(=O)N1CC2CC1(C(=O)NCc1ccco1)C2 | -19.28
18 | Cc1cnn(CCC(=O)N2CCN(c3ccc(C#N)cn3)CC2)c1 | 122.4
19 | COCc1noc(-c2ccc(N(C)Cc3ncccc3C)nc2)n1 | 79.04
20 | CN(Cc1nnc(-c2cccs2)o1)Cc1nc2c(s1)CCCC2 | -3.278
21 | Cc1nn(C)c(C)c1CN(C)C(=O)c1cccc(CCC(C)(C)O)c1 | -10.94
22 | COCC(=O)N1CC[C@H]2OCC[C@@]2(c2nc(C)no2)C1 | 6.759
23 | Cc1ccc(-c2c(-c3ccccc3)ncn2CCCN2CCOCC2)o1 | -10.17

Row | SMILES | Percent Effect [%]
24 | Cc1cc(CNC(=O)NCc2ccccc2N2CCOCC2)no1 | -16.89
25 | Cc1nc2n(n1)CC(NCc1ccccc1OCC(=O)N(C)C)CC2 (stereo unspecified) | 1.473
26 | CCCn1ncc(C(=O)N2CCN(C3Cc4ccccc4C3)CC2)c1C | 1.653
27 | CCn1cnnc1C1CCN(C(=O)c2cc(C)n(CC)c2C)CC1 | 80.75
28 | O=C(c1ccc2c(c1)CCCC2)N1CCOCC1c1ncon1 (stereo unspecified) | 4.25
29 | CN(C)C[C@@H]1CN(C(=O)Cc2cccc(O)c2)C[C@@H]1CO | -7.089
30 | CNc1cc2c(nn1)CCN(C(=O)c1ccc(-n3nccc3C)cc1)C2 | -6.131
31 | Cc1nnc2n1CCN(C(=O)c1cc(Cl)c[nH]1)C2 | -1.056
32 | O=S(=O)(NCCn1ccc(-c2ccncc2)n1)C1CC1 | -3.151
33 | COCC(=O)N1CCC(=O)N(C2CCCC2)Cc2cc(F)ccc21 | 102.4
34 | Cc1cc(N2CCCC(c3n[nH]c4ncccc34)C2)ncn1 (stereo unspecified) | 73.09
35 | C[C@@H]1CN(c2nc(N)nc3c2CCC3)CC[C@@]1(O)C1CCC1 | -3.571
36 | Cl.O=C(Nc1nc2c(s1)CNCC2)C1CC1 | 114.1
37 | Cc1cccc(CNC(CN2CCN(C)CC2)c2ccccc2)c1 (stereo unspecified) | 16.68
38 | CCN(Cc1ccco1)C(=O)C1=NN(c2ccccc2)C(=O)CN1 | 5.452
39 | CN(C)CCn1ccc2cc(NC(=O)NCc3ncnn3C)ccc21 | 9.223
40 | Cc1ccc(-c2ccc(C3CNCCO3)nc2)cc1.Cl (stereo unspecified) | 114.4
41 | CCN1CCn2c(C)cnc2C12CCN(C(=O)c1ccc(Cl)cc1)CC2.O=C(O)C(F)(F)F | -23.96
42 | COc1nn(C)c2c1CCCN(C(=O)c1ccccc1)C2 | -3.094
43 | Cc1cncnc1C1CCN(C(=O)CN(C)C)CC1 | 107.4
44 | CC(C)N[C@@H]1CO[C@H](CNC(=O)Nc2ccccc2)[C@H]1O | -15.53
45 | COc1cccc(CC(=O)NCc2cnc(C)nc2C2CCCN2C)c1 (stereo unspecified) | 116.5
46 | COc1cc(Cl)cc(C(=O)N2CCC3(CCCNC3)C2)c1 (stereo unspecified) | -2.555

Row | SMILES | Percent Effect [%]
47 | Cc1ccc(OCC(=O)Nc2cnccc2SCCCO)cc1C | -7.18
48 | O=c1[nH]nc(C2CC2)n1-c1cccc(Cl)c1 | 12.75
49 | Cc1cc(Br)c(O)c(-c2nc(N3CCCCC3)sc2C)c1 | 122.7
50 | N#Cc1c(F)cccc1N1CCN(S(=O)(=O)c2cccs2)CC1 | -7.537
51 | COc1ccc(CNC(=O)CNc2cc3c(cc2Cl)OCCO3)cc1 | 11.87
52 | Cc1cccc(N2CC3(CCN(S(=O)(=O)C4CC4)C3)C2)n1.O=C(O)C(F)(F)F | 2.181
53 | O=C(NCCc1cccs1)N1CCC[C@H]1CO | -11.14
54 | CCc1n[nH]c(C2CN(C(=O)Cn3ccccc3=O)CCO2)n1 (stereo unspecified) | 10.71
55 | CN(C(=O)CSc1ncc[nH]1)c1ccccc1 | 93.6
56 | CCOC(=O)C(CO)NC(=O)CCc1cccc(OC2CCCC2)c1 (stereo unspecified) | -6.497
57 | COCCN1CCOCC12CCN(c1cnccn1)CC2.O=C(O)C(F)(F)F | 110.8
58 | CC(=O)c1ccc(N2CCC3(CC2)CC(=O)N(C)C3)nc1 | 9.989
59 | CCC(CNC(=O)C1CCC1)(OC)c1ccccc1 (stereo unspecified) | -1.894
60 | CCc1nnsc1C(=O)N1CCCN(Cc2ccccc2)CC1 | -10.59
61 | CCN1C[C@H]2C3(CCN(C(=O)NC(C)C)CC3)CC[C@@]2(C(=O)NC)C1.O=C(O)C(F)(F)F | -18.02
62 | COCCN(Cc1ccncc1)C(=O)C1COc2ccccc2C1 (stereo unspecified) | -25.57
63 | CC(C)CNC(=O)Nc1cccc(CN2CCOC2=O)c1 | -15.82
64 | CCN(C)S(=O)(=O)N(Cc1cscn1)c1ccccc1 | -21.13
65 | O=C(NCCc1nccs1)C1CCCN(Cc2ccco2)C1 (stereo unspecified) | -29.34
66 | CCc1nc(CN2CCCN(c3ncnc4sccc34)CC2)no1 | -94.29
67 | COc1ccc(C(=O)N2CCC(Oc3ccc(C)cc3)(C(=O)O)CC2)o1 | -8.575
68 | Cc1noc(C)c1CCC(=O)N1CCOCC1CC(=O)N1CCCC1 (stereo unspecified) | 72.16
69 | COc1ccc(C(=O)N2C[C@@H](CN3CCCC3)[C@@H](CO)C2)c(C)c1 | 5.26

Row | SMILES | Percent Effect [%]
70 | CCc1cnc(N)nc1NCc1ccc(OC)c(OC)c1 | -14.4
71 | Cc1nc(N2CCOCC2)nc2c1CCN(c1nccs1)CC2 | 1.797
72 | Cc1nccn1-c1ccc(C(C)NCc2cccn2C)cc1 (stereo unspecified) | -7.942
73 | Cc1cccc(C(=O)N2CCN(CCOC(C)C)CC2)n1 | 2.598
74 | NCCn1cc(C(=O)NCc2ccccc2-n2cccn2)nn1 | -2.966
75 | Cc1cccc(S(=O)(=O)NCC(C)(C)CC(C)O)c1C#N (stereo unspecified) | -19.79
76 | COc1ccc(F)cc1C(=O)Nc1nnc(C)s1 | 1.67
77 | NC(=O)c1cnc(NC2CCC(c3ccccc3)CC2)c(Cl)c1 (stereo unspecified) | -13.17
78 | O=C(CCC1CCN(Cc2ccncc2)CC1)Nc1ccccc1Cl | -2.559
79 | Cc1ncsc1-c1nnc(C2CCN(Cc3ccc(Cl)cc3)CC2)o1 | 113.6
80 | Cc1cccnc1NCCNC(=O)[C@H]1CNC[C@@H](C(=O)N2CCCC2)C1 | 2.912
81 | Cc1ncc(S(C)(=O)=O)c(N2Cc3ccccc3C2)n1 | 20.01
82 | O=C(NCC(=O)N1CCCC(c2ccccc2)CC1)c1ccoc1 (stereo unspecified) | 114.1
83 | Cc1noc(C2CCN(C(=O)CN(C)c3ccc(Cl)cn3)CC2)n1 | -9.214
84 | CCOc1ccc(CC(CNC(=O)c2ccoc2C)C(N)=O)cc1 (stereo unspecified) | -14.81
85 | Cc1csc(Nc2nccnc2C2CCCN2S(C)(=O)=O)n1 (stereo unspecified) | 47.35
86 | Cc1ncc(CN(C)C(=O)Nc2cccc(N3CCNC3=O)c2)s1 | -6.99
87 | CCc1oc(C(=O)N2CCC(N(CC)C(C)=O)C2)cc1CN(CC)CC (stereo unspecified) | 93.17
88 | Cl.N[C@@H](Cc1ccccc1)c1nnc(S(=O)(=O)Cc2ccc(Cl)cc2)o1 | 72.38
89 | O=C(O)C(F)(F)F.O=C(O)C(F)(F)F.c1coc(CN2C[C@@H]3CN(Cc4ccoc4)CCO[C@@H]3C2)c1 | 116.5
90 | COCC(=O)N[C@H](C)c1onc(-c2ccccc2)c1C(=O)O | -4.041
91 | CS(=O)(=O)Nc1ccc(CNC(=O)CN2CCc3ccccc32)cc1 | 8.101
92 | COc1cccc(/C=C/CCN2CCCN(C(C)=O)CC2)c1 | 3.012

Row | SMILES | Percent Effect [%]
93 | COc1cc(C)c(C(C)NC(=O)Nc2nnc(C)s2)cc1OC (stereo unspecified) | -2.297
94 | O=C(Cc1ccsc1)N1CCCC2(COCCN(CC3CC3)C2)C1.O=C(O)C(F)(F)F (stereo unspecified) | -6.273
95 | COCC1CN(Cc2sccc2C)Cc2nnn(CC3CC3)c21.O=C(O)C(F)(F)F (stereo unspecified) | 8.391
96 | c1ccc(-c2nc(CCNCc3ccccn3)co2)cc1 | 85.74
97 | CN(Cc1ccccn1)C(=O)CC1CCOc2ccccc21 (stereo unspecified) | -4.334
98 | CCn1cnnc1C1CCN(C(=O)c2ccc3ccccc3n2)CC1 | 136.7
99 | CC(C)c1ncc(C(=O)N(C)c2ccc(Br)cn2)s1 | 0.7212
100 | CCS(=O)(=O)N1CCC2(CC1)CN(c1cccnc1)C(=O)CO2.O=C(O)C(F)(F)F | 93.05
101 | CCc1nccn1CCC(=O)N1CC[C@H](CO)[C@H](O)C1 | -12.26
102 | CC(C)=CCN1CCOC(Cn2nc(C)cc2C)C1 (stereo unspecified) | -20.01
103 | Cc1ncncc1C(=O)N1CCCC(c2[nH]ncc2S(C)(=O)=O)C1 (stereo unspecified) | 130.2
104 | O=C(O)C(F)(F)F.O=C([C@H]1C[C@@H]2CCN(c3cccc(F)c3)C[C@H]2O1)N1CCCC1 | 111.1
105 | CCc1ncnc2c1CCN(Cc1nccs1)CC2.O=C(O)C(F)(F)F | 16.77
106 | O=C(O)C(F)(F)F.O=C(c1cccnc1)N1CCc2ncnc(N3CCOCC3)c2CC1 | 3.769
107 | CC(C(=O)N(C)C)S(=O)(=O)c1cc2c(cc1Cl)OCCO2 (stereo unspecified) | 4.925
108 | COc1ccc(F)cc1CN1CCN(Cc2nccn2C)C(C)C1 (stereo unspecified) | -0.7274
109 | CCn1nc(C)c2c1cnn2CC(=O)Nc1ccc(OC)cc1C | 97.13
110 | FC(F)(F)c1cc(C2CCN(c3cnccn3)CC2)n2ccnc2n1 | 100.9
111 | Cn1cncc1CNC1CC2(CCN(S(C)(=O)=O)CC2)c2ccccc21.O=C(O)C(F)(F)F (stereo unspecified) | -9.896
